Screening data from PubChem BioAssay.
HT1080 IDH1KD tx – kills HT-1080 cells with IDH1 knockdown; HT-1080 IDH1 knockdown viability, ATP luminescence, 48 h; Potency, µM (doses to about 46.1 µM), for the others: top-dose activity, negative = toxicity, usual class: cytotoxic; 2% of 360,000 active; AID 686971;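 further: 0% = DMSO wells and -100% = cell-free medium wells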
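IDH1KD HT-1080 cells, 750/well, RPMI + 5% FBS; compound pinned after 2 h settling; 48 h, 37 °C; CellTiter-Glo luminescence; % activity normalised to DMSO and no-cell wells; curves fitted, classed by r2 and efficacy.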
HT1080NT lethal – kills 2HG-producing HT-1080-NT fibrosarcoma cells. HT-1080-NT fibrosarcoma viability, CellTiter-Glo ATP luminescence, 48 h. Potency, µM (highest dose often 46.1 µM), for inactives: at the highest dose activity, negative = less viability, usual class: cytotoxic. 1.6% of 360,000 active. AID 686970;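 further: NT is the 2HG producing partner of a matched IDH1 knockdown line; 0% = DMSO-treated cells and -100% = media-only wells without cells; nearly all actives have a fitted effect of over 55% in size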
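Viability of the 2HG-overproducing fibrosarcoma line after 48 hours of compound exposure at 37 degrees C was determined by luminescence with CellTiter-Glo, and concentration-effect curves were then fitted and categorized.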
KB-3-1 tox – KB-3-1 parental cell cytotoxicity; 1.4% of 400,000 active; AID 1347075; Potency, µM (doses to about 46.1 µM), actives largely listed as cytotoxic; KB-3-1 viability, CellTiter-Glo ATP luminescence, 72 h; further: nearly all actives have a fitted effect of over 60% in size
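Screening of KB-3-1 cells (DMEM, 10% FBS, phenol-red free) ran from lowest to highest compound concentration; after 72 h at 37 °C viability was read luminescently and curves fitted.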
KB-V1 cytotox – kills drug-selected multidrug resistant KB-V1 cells. AID 1347076. Potency, µM (top dose mostly 46.1 µM), usual class: cytotoxic. KB-V1 MDR cells viability, CellTiter-Glo, 72 h. 3.4% of 400,000 active; further: nearly all actives have a fitted effect of over 60% in size
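KB-V1 MDR subline cells in DMEM (phenol-red free, 10% FBS) exposed to compounds in qHTS concentration series for 72 h at 37 degrees C. Viability read by CellTiter-Glo luminescence; concentration-effect curves fitted after normalization and correction.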
Active calls of the source: *; i = inactive; ? = inconclusive; . = no result shown; ! = not confirmed by another sample; [ ] = dose if it differs, or a comment. Rows were chosen to be rich in hits. Some 5.7% of all compounds tested hit in one or more screens of this group. The call rests on the fitted dose curve; in most records, active means well fitted curve in the direction sought with a large enough effect; inconclusive means small, poorly fitted or top-dose-only effect, or another doubt; inactive means no such curve, though single readings can be large; an effect the other way counts as inactive or inconclusive. Unless noted, on the % scale 0 is the no-effect control and ±100 the full control effect; potency means the concentration at half of the fitted maximal effect.

SMILES | HT1080 IDH1KD tx | HT1080NT lethal | KB-3-1 tox | KB-V1 cytotox
Cc1nn(Cc2ccc(C(=O)Nc3ccc(C(=O)OC(C)C)cc3)o2)c(C)c1Cl | ? | ? | i | 23µM*
Cn1c(=O)c2c(nc(N3CCN(c4ccccn4)CC3)n2Cc2ccc(Cl)cc2Cl)n(C)c1=O | 25% | 8% | i | 0.65µM*
O=C(C[N+]12CN3CN(CN(C3)C1)C2)c1ccc(-c2ccccc2)cc1 | . | . | ? | i
CC(=O)c1cccc(-c2ccnc3c2CC(C(=O)Nc2ccc(Cl)cc2)O3)c1 (stereo not drawn) | 16µM* | ? | ? | ?
CNC(=S)N/N=C/c1ccc(-c2ccc(Cl)c([N+](=O)[O-])c2)o1 | 11% | -4% | i | i
Cc1nc2ncnn2c(N2CCN(c3cccc(C(F)(F)F)c3)CC2)c1C | ? | ? | 21µM* | 2.6µM*
CC(=O)Nc1cc(-c2ccc(CO)cc2)cn2c(-c3ccc(F)c(Cl)c3)cnc12 | ? | 33µM* | i | i
O=c1[nH]c(NCc2ccccc2)nc2c1CCC2 | -1% | -9% | i | i
CC(=O)Nc1ccc2nc(-c3cc(C)ccc3C)[nH]c2c1 | . | . | ? | 16µM*
O=C(CN1CCCCC1)Nc1c2c(nc3ccccc13)N(c1ccccc1)CC2 | 16µM* | 12µM* | i | ?
COc1cc(OC)c(C(=O)NCc2nc(-c3ccccc3)no2)cc1OC | . | . | i | ?
C[C@@H]1CN([C@H](C)CO)C(=O)CCCn2nncc2CO[C@@H]1CN(C)C(=O)CCC(F)(F)F | -16% | -24% | 1.6µM* | i
COc1cc2cc(CN(CCc3ccccc3C)C(=S)NCCCN(C)C)c(=O)[nH]c2cc1OC | -28% | -17% | ? | i
O=C(N/N=C/c1cccs1)c1n[nH]c2c1CCCC2 | 15µM* | 21µM* | ? | ?
CC1(c2ccccn2)Nc2ccccc2-c2nc3ccccc3n21 (stereo not drawn) | 3% | 1% | i | 16µM*
O=C(COc1ccc(Cl)cc1Cl)NNC(=S)Nc1ccc(F)cc1 | -4% | -11% | i | 21µM*
Cc1ccccc1OCCC(=O)Nc1cccc(S(=O)(=O)Nc2ccccc2Cl)c1 | -2% | -7% | ? | 12µM*
Cc1cccc(-n2c(-c3csc(C(C)C)c3)n[nH]c2=S)c1 | 11% | -2% | i | 18µM*
COc1ccc(CSCC(=O)Nc2ccccc2SC)cc1 | -22% | -2% | ? | 18µM*
CCCCOc1ccc(Cc2c(Cl)nc(SC)nc2N2CCOCC2)cc1 | 1% | -1% | i | 21µM*
CC(=O)Oc1ccc(C2=Cc3ccc(OC(C)=O)cc3OC2C)cc1 (stereo not drawn) | 16µM* | ? | ? | ?
Brc1ccc2c(c1)C(c1cccs1)=NNC(c1cccnc1)=N2 | -3% | -2% | i | 21µM*
O=C(NCc1cccnc1)c1cc(Sc2cccc(Cl)c2)nc2ccccc12 | 0% | -15% | ? | 16µM*
Clc1ncc(CN2CCN(c3ccccc3)CC2)s1 | 0% | -17% | i | i
CCOC(=O)c1c(C)c(C(=O)NCCc2ccc(OC)cc2)c(C)n1C | . | . | i | i
SMILES | HT1080 IDH1KD tx | HT1080NT lethal | KB-3-1 tox | KB-V1 cytotox
COc1ccc(C(O)(c2ccccc2OC)C(CN2CCOCC2)c2ccccc2)cc1 (stereo not drawn) | -14% | -4% | ? | 21µM*
COC(=O)c1cc2c(ccn2-c2ccc(F)cc2)n1Cc1ccc(OC(C)=O)cc1 | -17% | 0% | i | ?
O=C(c1ccc(CS(=O)c2cccc(Cl)c2)o1)N1CCN(c2ccccn2)CC1 (stereo not drawn) | ? | ? | 7.3µM* | ?
Cc1ccc(NC(=O)c2ccc(S(=O)(=O)N3CCCC3)cc2)cc1 | -16% | -3% | i | 23µM*
COc1ccc(CN(C)C(=O)c2cc(S(=O)(=O)NCc3ccccc3)ccc2C)c(OC)c1 | -3% | -1% | i | i
Fc1ccc(CSc2nncn3c2cc2occc23)c(Cl)c1 | . | . | i | i
O=[N+]([O-])c1ccc(C(c2sc3nc(-c4ccco4)nn3c2O)N2CCC3(CC2)OCCO3)cc1 (stereo not drawn) | . | . | i | i
CCOc1ccc(CCNC(=O)c2cccc(S(=O)(=O)N3CCOCC3)c2)cc1OCC | 10% | 8% | i | i
CCOc1ccc2nc(/N=C/c3c(C)[nH]n(-c4ccc(C)cc4)c3=O)sc2c1 | ? | ? | 12µM* | 10µM*
CCOC(=O)c1cccc(NC(=O)/C=C/c2ccc3c(c2)OCO3)c1 | ? | ? | 10µM* | ?
CCSc1ccc2c(c1)N(CCCN1CCN(C)CC1)c1ccccc1S2 | ? | 18µM* | i | i
CC(O)C(NS(=O)(=O)c1ccc(Cl)cc1)C(=O)OCC(=O)c1c[nH]c2ccccc12 (stereo not drawn) | -24% | -27% | i | i
Cc1nnc(SCC(=O)NCc2ccc(N(C)C)cc2)c2nn(-c3ccccc3)c(C)c12 | . | . | i | i
O=C1CCC(C(=O)OCC(=O)N2N=C3/C(=C/c4ccccc4)CCCC3C2c2ccccc2)N1 (stereo not drawn) | -12% | 2% | 21µM* | ?
COC(=O)c1ccc(CSc2ccc3nnc(-c4ccc(OC)c(OC)c4)n3n2)o1 | 3% | 6% | i | 7.3µM*
Nc1ccc(N=Nc2ccccc2O)c(N)c1 | ? | ? | i | i
COc1cc(CCNC2=CC(=O)c3ncccc3C2=O)ccc1O | 15µM* | ? | 5.8µM* | 7.3µM*
Oc1c(C(c2ccccc2F)N2CCCCC2)sc2nc(-c3ccco3)nn12 (stereo not drawn) | . | . | i | i
CCC(C(=O)Nc1cc(C)ccc1C)n1c(=O)c(C(F)(F)F)nc2ccccc21 (stereo not drawn) | . | . | i | i
CN=C1S/C(=C\c2ccc(N3CCOCC3)cc2C)C(=O)N1C | 22% | 17% | i | i
CC1CCCN(C(=O)COC(=O)c2cccc(NS(=O)(=O)c3ccccc3)c2)C1 (stereo not drawn) | 2% | 5% | i | i
NC(=O)c1ccc(NS(=O)(=O)c2ccc(Br)s2)cc1 | 0% | 2% | i | i
COc1cccc(C(=O)NCCc2csc3nc(-c4ccccc4F)nn23)c1OC | . | . | i | i
Cc1ccc(NC(=O)Cn2c(=O)n(CCCCC(=O)NCc3ccc4c(c3)OCO4)c(=O)c3ccccc32)cc1 | . | . | i | i
COc1ccc(CNC(=O)CN2C(=O)c3cccnc3Oc3ccc(C)cc32)cc1 | . | . | i | i
